# From PubChem BioAssay AID2479 (National Center for Advancing Translational Sciences (NCATS), 2010)
# Inconclusive results are not listed. Calls of active or inactive are those of the source. The call rests on the fitted dose curve.
# Molecular target: Thyroid hormone receptor beta (Homo sapiens) (UniProt P10828)
# Assay: Gene Reporter Secondary Assay for Inhibitors of the Interaction of Thyroid Hormone Receptor and Steroid Receptor Coregulator 2 in a Thyroid Receptor Assay
# Conditions: WRO cells TRb DR4-TRE luciferase reporter, T3, 20 h
# Description: NIH Molecular Libraries Probe Production Network [MLPCN] NIH Chemical Genomics Center [NCGC] MLPCN Grant: DK058080 Assay Provider: R. Kip Guy, St. Jude Children's Research Hospital NCGC Assay Overview: Thyroid receptor (TR) regulates many homeostatic processes including basal metabolism, cardiovascular function, body weight, and lipid trafficking. TR modulators are potential therapeutics for obesity and hyperlipidemias but current thyroid analogs have undesirable side effects, particularly cardiac stimulation. This secondary assay characterized compounds identified in the qHTS for Inhibitors of the Interaction of Thyroid Hormone Receptor and Steroid Receptor Coregulator 2 (PubChem AID 1485). The human follicular thyroid carcinoma cell line WRO (kindly provided by Dr. M. D. Ringel) stably expresses TRb and a luciferase reporter gene fused to TR response element. The addition of T3 ligand elevates expression of the TRE luciferase reporter (DR4-TRE-luc).
# NCGC Assay Protocol Summary: Cells were maintained in RPMI 1640 culture medium supplemented with 10% heat-inactivated FBS, 0.33 mg/ml hygromycin, 0.33 mg/ml geneticin, 50 units/ml penicillin, 50 ug/ml streptomycin. Cells were harvested and resuspended at 330,000 cells/ml in assay medium (50% DMEM 50% F-12 medium without Phenol-Red (Cellgro #16-405-CV), L-glutamine, 10% heat inactivated and charcoal treated FBS, 100 uM non-essential amino acid, 50 units/ml penicillin, 50 ug/ml streptomycin). Cells were dispensed at 8,000 cells/25 ul/well into 384 well plates (Corning 3917) and incubated 12 hr at 37 C and 5% CO2. Following transfer of 130 nL compound (ranging from 0.2 to 52 uM) and T3 (100 nM final concentration), the plates were incubated 20 hr incubation at 37 C and 5% CO2. Plates were then equilibrated at ambient temperature for 30 min, 25 ul of Bright-Glo (Promega) was added and luminescence was detected by an EnVision (PerkinElmer).
# Thyroid hormone receptor beta (Homo sapiens), sequence (P10828 whole entry, looked up): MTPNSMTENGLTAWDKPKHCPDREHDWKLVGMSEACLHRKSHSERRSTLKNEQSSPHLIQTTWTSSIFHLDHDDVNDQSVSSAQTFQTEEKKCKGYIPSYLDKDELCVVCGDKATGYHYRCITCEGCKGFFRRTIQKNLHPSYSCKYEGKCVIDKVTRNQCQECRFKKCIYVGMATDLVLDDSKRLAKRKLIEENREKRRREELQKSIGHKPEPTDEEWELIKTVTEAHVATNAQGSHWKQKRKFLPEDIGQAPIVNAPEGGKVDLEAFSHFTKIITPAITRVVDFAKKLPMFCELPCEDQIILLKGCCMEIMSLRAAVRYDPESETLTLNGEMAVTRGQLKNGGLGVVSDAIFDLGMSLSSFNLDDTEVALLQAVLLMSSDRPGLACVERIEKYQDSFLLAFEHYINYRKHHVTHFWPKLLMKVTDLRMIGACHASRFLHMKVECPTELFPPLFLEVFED
Structure (SMILES),outcome,Potency
O=C(COC(=O)c1cc([N+](=O)[O-])ccc1Cl)NC1C2CC3CC(C2)CC1C3 (centres undefined),inactive,
O=C(COC(=O)c1ccc(F)c([N+](=O)[O-])c1)NC1C2CC3CC(C2)CC1C3 (centres undefined),inactive,
COc1cccc(CNC(=O)COC(=O)c2ccc(S(C)(=O)=O)c([N+](=O)[O-])c2)c1,,21.5 µM (active)
CCN(CC)C(=O)COC(=O)c1ccc(S(C)(=O)=O)c([N+](=O)[O-])c1,,16.8 µM (active)
CC(=O)N1CCN(C(=O)COC(=O)c2ccc([S+](C)(=O)[O-])c([N+](=O)[O-])c2)CC1,inactive,
O=C(COC(=O)c1ccc(Cl)c([N+](=O)[O-])c1)NC1C2CC3CC(C2)CC1C3 (centres undefined),inactive,
CC(=O)c1cccc(NC(=O)C(C)OC(=O)c2ccc(S(C)(=O)=O)c([N+](=O)[O-])c2)c1 (centres undefined),,14.9 µM (active)
O=C(COC(=O)c1cc([N+](=O)[O-])ccc1F)NC1C2CC3CC(C2)CC1C3 (centres undefined),inactive,
CS(=O)(=O)c1ccc(C(=O)OCC(=O)N2CCc3ccccc32)cc1[N+](=O)[O-],,18.6 µM (active)
CS(=O)(=O)c1ccc(C(=O)OCC(=O)N2CCCC2)cc1[N+](=O)[O-],,17.7 µM (active)
CCN1CCN(C(=O)COC(=O)c2ccc(S(C)(=O)=O)c([N+](=O)[O-])c2)CC1C (centres undefined),,26.3 µM (active)
O=C(COC(=O)c1ccc2ncsc2c1)NC(=O)C1CCCCC1,inactive,
CS(=O)(=O)c1ccc(-c2nnc(-c3ccccc3)s2)cc1[N+](=O)[O-],,11.1 µM (active)
Cc1ccccc1NC(=O)COC(=O)c1ccc(S(C)(=O)=O)c([N+](=O)[O-])c1,,22.9 µM (active)
CC1CCCCN1C(=O)COC(=O)c1ccc(S(C)(=O)=O)c([N+](=O)[O-])c1 (centres undefined),,12.6 µM (active)
CC1(C)C2CCC1(C)C(NC(=O)COC(=O)c1ccc(S(C)(=O)=O)c([N+](=O)[O-])c1)C2 (centres undefined),,12.9 µM (active)
C[S+](=O)([O-])c1ccc(C(=O)OCC(=O)NC2C3CC4CC(C3)CC2C4)cc1 (centres undefined),inactive,

Structure (SMILES),outcome,Potency
CS(=O)(=O)c1ccc(C(=O)OCC(=O)N2Cc3ccccc3C2)cc1[N+](=O)[O-],,12.6 µM (active)
Cc1cc(C(=O)OCC(=O)NC(=O)C2CCCCC2)ccc1[N+](=O)[O-],inactive,
CS(=O)(=O)c1ccc(C(=O)OCC(=O)N2CC(=O)Nc3ccccc32)cc1[N+](=O)[O-],,15.8 µM (active)
CS(=O)(=O)c1ccc(C(=O)OCC(=O)Nc2cc(C(F)(F)F)ccc2Cl)cc1[N+](=O)[O-],,22.7 µM (active)
C[S+](=O)([O-])c1ccc(C(=O)OCC(=O)N2CCN([S+](C)(=O)[O-])CC2)cc1[N+](=O)[O-],inactive,
CS(=O)(=O)c1ccc(C(=O)OCC(=O)N2CCOCC2)cc1[N+](=O)[O-],,23 µM (active)
CC(=O)Nc1cccc(C(=O)OCC(=O)NC(=O)C2CCCCC2)c1,inactive,
CS(=O)(=O)c1ccc(-c2nnc(-c3ccccc3)o2)cc1[N+](=O)[O-],,15.7 µM (active)
O=C(COC(=O)c1cccc([N+](=O)[O-])c1Cl)NC1C2CC3CC(C2)CC1C3 (centres undefined),inactive,
CS(=O)(=O)c1ccc(C(=O)OCC(=O)NCC2CCCO2)cc1[N+](=O)[O-] (centres undefined),,15.2 µM (active)
O=C(COC(=O)c1ccc(C(F)(F)F)cc1)NC(=O)C1CCCCC1,inactive,
CCN1CCN(C(=O)COC(=O)c2ccc(S(C)(=O)=O)c([N+](=O)[O-])c2)C(C)C1 (centres undefined),,23.5 µM (active)
O=C(COC(=O)c1cccc([N+](=O)[O-])c1)NC1C2CC3CC(C2)CC1C3 (centres undefined),inactive,
CS(=O)(=O)c1ccc(C(=O)OCC(=O)NC(=O)NC2CCCCC2)cc1[N+](=O)[O-],,12.7 µM (active)
C[S+](=O)([O-])c1ccc(C(=O)OCC(=O)N2CCNC(=O)C2)cc1[N+](=O)[O-],inactive,
CN1CCN(C(=O)COC(=O)c2ccc(S(C)(=O)=O)c([N+](=O)[O-])c2)CC1,,33.9 µM (active)
Cc1ccc(F)cc1NC(=O)COC(=O)c1ccc(S(C)(=O)=O)c([N+](=O)[O-])c1,,17.9 µM (active)
